From PubChem
The list is not random: actives were taken first. Their share in the collection is about 1.3%.
LANA-H2B inh – blocks KSHV LANA binding to histone H2A/H2B. Q9QR71. cell-free LANA-H2A/H2B peptide, fluorescence polarization. inhibition, % (no concentration beside the values). actives 0.6% (n = 320,000). AID 2629; in the data active means inhibition mostly above about 10%, no sharp cut-off; inactive means mostly below about 6.7%
Cardiac RTF inh – cardiac RTF calcium desensitization; IANBD-labeled cardiac RTF, Ca2+ fluorescence; inhibition, % at 7.15 µM; actives 0.12% (n = 340,000); AID 493244;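 active means inhibition above the mean inhibition of all tested compounds plus 3 SD, cut at about 17% in these data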;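 further: assay run at fixed EC70 calcium of 1.6 mM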
RTF Ca sens act – increases calcium sensitivity of human cardiac regulated thin filaments; activation, % at 7.2 µM; actives 0.24% (n = 340,000); P19429+P45379; AID 493008; IANBD-labeled TnC RTF fluorescence at EC20 calcium; 0% EC20 calcium, 100% full calcium;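 active means activation above the mean over all tested compounds plus 3 SD, cut at about 30% in these data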;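 further: rise in fluorescence read as greater calcium sensitivity of cardiac thin filaments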
C-LANA FP – blocks KSHV LANA C-terminal domain binding to DNA | MBP-C-LANA/FAM-LBS DNA binding, fluorescence polarization | AID 504423 | actives 0.078% (n = 340,000) | inhibition, % at 9 µM;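 active means highest replicate inhibition at or above 60% at 9 µM, even if other replicates fall short; inactive means all replicates below 60% inhibition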;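 further: 0% = neutral control wells and 100% = 4 µM acridine orange control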
eLon inh – E. coli protease La inhibition | purified E. coli Lon protease, fluorescence polarization | inhibition, % at 7.94 µM | P0A9M0 | AID 602123 | actives 0.42% (n = 360,000); in the data active means inhibition above about 13%, passing the limit was not always enough;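 further: 0% = enzyme with probe and DMSO and 100% = no enzyme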
Keap1 Nrf2 FP – disrupts human Keap1 binding to Nrf2 peptide; Q14145; Keap1 Kelch-Nrf2 peptide fluorescence polarization, 1536-well; inhibition, % at 9.4 µM; actives 0.15% (n = 340,000); AID 504523; in the data active means inhibition above about 12%;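 further: human Keap1 Kelch domain with fluorescein labeled Nrf2 9mer peptide probe; 0% = neutral control wells and 100% = peptide positive control; higher means more block of Keap1 binding to Nrf2 peptide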
Target sequence (Q14145 whole entry, looked up, the tested form may be a part): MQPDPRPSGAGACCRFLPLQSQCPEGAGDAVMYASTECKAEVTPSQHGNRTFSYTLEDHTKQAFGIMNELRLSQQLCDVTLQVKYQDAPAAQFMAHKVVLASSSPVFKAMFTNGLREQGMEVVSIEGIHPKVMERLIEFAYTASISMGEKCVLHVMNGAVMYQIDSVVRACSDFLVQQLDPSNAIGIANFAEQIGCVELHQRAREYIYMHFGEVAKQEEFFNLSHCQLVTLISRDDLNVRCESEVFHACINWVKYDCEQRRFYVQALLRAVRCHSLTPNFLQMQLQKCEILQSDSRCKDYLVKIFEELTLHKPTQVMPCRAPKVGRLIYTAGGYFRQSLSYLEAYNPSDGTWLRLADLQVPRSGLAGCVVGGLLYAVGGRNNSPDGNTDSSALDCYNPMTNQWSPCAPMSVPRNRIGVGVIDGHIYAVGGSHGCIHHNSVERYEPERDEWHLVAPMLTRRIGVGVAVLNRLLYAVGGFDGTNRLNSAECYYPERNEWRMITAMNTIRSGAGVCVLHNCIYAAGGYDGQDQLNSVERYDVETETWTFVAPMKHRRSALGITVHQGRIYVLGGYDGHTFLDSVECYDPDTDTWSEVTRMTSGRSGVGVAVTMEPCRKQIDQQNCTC
E coli Lon conf – E. coli Lon inhibition confirmation; AID 602230; shares compounds with eLon inh; actives 31% (n = 1,400); inhibition, % at 7.94 µM; purified E. coli Lon, fluorescence polarization; in the data active means inhibition above about 16%;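 further: 0% = enzyme with probe and DMSO and 100% = no enzyme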
An asterisk follows results filed as active; ? = inconclusive; . = no result shown; + = active, no number.

SMILES | LANA-H2B inh | Cardiac RTF inh | RTF Ca sens act | C-LANA FP | eLon inh | Keap1 Nrf2 FP | E coli Lon conf
CC(C)Cc1ccc(CN2CCCC(NC(=O)c3ccoc3)C2)cc1 (stereo unspecified) | 3 | -4 | -3 | -2 | -3 | -4 | .
O=[N+]([O-])c1cc2c(c(CSc3nnc(Nc4ccccc4)s3)c1)OCOC2 | 3 | 0 | -8 | -2 | -28 | 0 | .
Cc1ccc2nsnc2c1S(=O)(=O)Nc1ccccc1C(=O)O | 0 | -1 | -4 | 1 | -1 | 0 | .
O=C(c1ccccc1)[C@@H]1[C@@H]2C(=O)N(c3ccc(F)cc3)C(=O)[C@@H]2C2CCCN21 (stereo partly specified) | 11 | -23 | 16 | 14 | 23* | 2 | 29*
Nc1ccc2nc(CCc3ccccc3)[nH]c2c1 | 1 | -2 | 0 | -1 | 0 | -3 | .
O=C(COC(=O)c1ccc(CN2CCCC2=O)cc1)Nc1ccc(F)cc1 | -1 | 11 | -2 | -1 | -6 | -5 | .
O=C(O)CN1C(=O)c2ccc(C(=O)c3ccccc3)cc2C1=O | 1 | -7 | -2 | -2 | 27* | -5 | -3
C/C=C/C(=O)OCC(=O)Nc1ccc(SC(F)F)cc1 | 4 | -5 | 2 | -1 | 5 | -2 | .
CCCCCCC1(C)NC(=O)N(C(C)C(=O)Nc2ccc(N3CCOCC3)cc2)C1=O (stereo unspecified) | -2 | 3 | -2 | -1 | 0 | 4 | .
CCCCC1=CC2=C(c3ccco3)C(=O)C(C)(OC(=O)c3ccc(OC)cc3)C(=O)C2=CN1CCc1ccccn1 (stereo unspecified) | -1 | -20 | 17 | 1 | 37* | -5 | -18
CCC(=O)N(CCc1ccc(OC)c(OC)c1)Cc1cc2ccc(C)cc2n2nnnc12 | 6 | -2 | 1 | -1 | 16* | -5 | 10
CCOC(=O)N1CCN(Cc2nc3ccc([N+](=O)[O-])cc3c(=O)n2-c2ccccc2F)CC1 | -2 | -7 | 10 | 0 | 18* | -3 | 0
CCN(CC)S(=O)(=O)c1cccc(NC(=O)CN(C)Cc2cccc(OC)c2)c1 | -3 | 4 | 2 | 0 | 0 | -8 | .
Cn1c(=O)cc2c3c(c(N4CCCCC4)ccc31)C(=O)c1ccccc1-2 | 22* | . | . | . | + | . | 73*
CCCCc1nc2cc(C(=O)N3CCN(c4cnccn4)CC3)ccc2o1 | 2 | -11 | 2 | -1 | 85* | 0 | -1
O=C1c2cccc3c([N+](=O)[O-])ccc(c23)C(=O)N1Cc1cccnc1 | . | -18 | 20 | 2 | 51* | ? | 75*
COC(=O)[C@@H]1CCCN1C(=O)CCc1nnc(C2CCCCC2)o1 | -1 | -1 | 1 | -1 | 11 | -1 | .
CC1CCN(C(=O)C(=O)c2cn(CC(=O)N3CCCCCC3)c3ccccc23)CC1 | 1 | 3 | -3 | 3 | 5 | 0 | .
O=C1C=C(NNC(=O)c2cccnc2)CC(c2ccco2)C1 (stereo unspecified) | 0 | -12 | -1 | 20 | 46* | 11 | -28
COc1ccc(/C=C2\CCc3c2nc2ccccc2c3C(=O)O)cc1OC | 2 | -50 | 4 | 6 | 65* | -4 | 13
COc1cc(OC)cc(C(=O)N[C@H](C(=O)OCn2nnc3ccccc3c2=O)C(C)C)c1 | -5 | -3 | 1 | -1 | 16* | -7 | -8
COCCNC(=O)NC(=O)CN1CCCc2ccccc21 | 16* | 2 | -4 | 4 | 48* | 0 | 6
COc1ccc(N2C(=O)CS(=O)C(c3ccccc3)C2=O)cc1 (stereo unspecified) | -16 | -2 | -3 | 0 | 24* | -44 | 31*
Cc1ccc(C)c(/C=N/Nc2nc3ccccc3c(=O)n2O)c1 | -1 | . | . | . | -4 | . | .
CCOc1ccccc1N1CCN(Cc2ccc(Br)s2)CC1 | -4 | -4 | 1 | 1 | 28* | 1 | 11
SMILES | LANA-H2B inh | Cardiac RTF inh | RTF Ca sens act | C-LANA FP | eLon inh | Keap1 Nrf2 FP | E coli Lon conf
Cc1sc2ncn(CC(=O)NCC(=O)N3CCN(c4ccccc4F)CC3)c(=O)c2c1C | -1 | 4 | -7 | 0 | 19* | 2 | -29
COC(=O)Cc1c(C)c2ccc(OC(=O)c3ccccc3)cc2oc1=O | -4 | -7 | -4 | 1 | 33* | -1 | 28*
Cc1ccc(C=Nc2cccnc2N)cc1 | -1 | -41 | 9 | 11 | + | 5 | 5
O=C(N/N=C\c1c(O)ccc2ccccc12)c1ccc(O)cc1 | 2 | 4 | 3 | 10 | -21 | 8 | .
Cc1ccc(-c2ccccc2NC(=O)CCl)o1 | 0 | -3 | -4 | 1 | -2 | 0 | .
Cn1c(SCC(=O)NCC2CCCO2)nc2c(c1=O)SCC2 (stereo unspecified) | -2 | -9 | 6 | 0 | 52* | 1 | 1
CCOC(=O)C(=C1Nc2ccccc2N1)n1c(-c2ccco2)nc2ccccc21 | . | . | . | . | 41* | . | 20*
CCc1nc2ccc(C(=O)NCCc3ccc(OC)c(OC)c3)cc2nc1CC | 2 | -3 | -4 | 1 | 0 | -4 | .
O=S(=O)(Nc1ccc(Br)cc1)c1cccc(NS(=O)(=O)c2cccs2)c1 | . | 0 | 3 | 3 | -5 | 1 | .
Cn1c(=O)c2c(ncn2CC(=O)OCC(=O)Nc2ccc(Cl)cc2)n(C)c1=O | 0 | 3 | 2 | -3 | 4 | -1 | .
C1=C[C@@H]2CCN(Cc3ccccc3)Cc3cccc(c32)C1 | -2 | -8 | 11 | 0 | 34* | -5 | 8
F[B-](F)(F)c1cncc2ccccc12 | . | 0 | 0 | 2 | 42* | 4 | 38*
F[B-](F)(F)c1cnc2ccccc2c1 | . | 1 | -7 | 2 | 2 | -2 | .
CCN(CC)c1ccc(/C=N/NC(=O)c2cc(C)nc3ccccc23)cc1 | 0 | 0 | 3 | -2 | 12 | -10 | .
CCCn1nc([N+](=O)[O-])c(C(C#N)c2nc3ccccc3o2)c(Cl)c1=O (stereo unspecified) | -7 | 1 | -9 | 2 | -4 | 5 | .
COc1ccc(OC)c(NC(=O)CSc2ncnc3sc(C)cc23)c1 | . | -6 | -5 | -1 | -22 | -6 | .
CN(C)S(=O)(=O)c1ccc(Cl)c(NC(=O)COC(=O)[C@@H]2CCCN2C(=O)c2cccs2)c1 | -2 | -13 | 4 | 0 | -4 | 0 | .
